Measured values published in PubChem BioAssay AID504374 (National Center for Advancing Translational Sciences (NCATS), 2011).
Out of some 1,500 compounds screened, about 100 (6.7%) were called active. Not shown: some 7% with an inconclusive outcome. Calls follow the shape of the dose curve; as a rule, active = well fitted inhibition curve with a large enough effect; inconclusive = small, poorly fitted or top-dose-only effect, or effect the other way; inactive = flat fitted curve, though single readings scatter. Many of the other results were omitted from the sample, so actives are more common in it than they were.

The compounds below were run against Runt-related transcription factor 1 (Homo sapiens) + Core-binding factor subunit beta (Homo sapiens) (UniProt Q01196+Q13951) (assay: qHTS Assay for Compounds Blocking the Interaction Between CBF-beta and RUNX1 for the Treatment of Acute Myeloid Leukemia: Hit Validation). Details: AlphaScreen CBFb-His/RUNX1-biotin binding; series mostly up to 59.8 µM; activity, negative = inhibition: at the top concentration.
Sequence of Runt-related transcription factor 1 (Homo sapiens) + Core-binding factor subunit beta (Homo sapiens) (Q01196 whole entry, looked up): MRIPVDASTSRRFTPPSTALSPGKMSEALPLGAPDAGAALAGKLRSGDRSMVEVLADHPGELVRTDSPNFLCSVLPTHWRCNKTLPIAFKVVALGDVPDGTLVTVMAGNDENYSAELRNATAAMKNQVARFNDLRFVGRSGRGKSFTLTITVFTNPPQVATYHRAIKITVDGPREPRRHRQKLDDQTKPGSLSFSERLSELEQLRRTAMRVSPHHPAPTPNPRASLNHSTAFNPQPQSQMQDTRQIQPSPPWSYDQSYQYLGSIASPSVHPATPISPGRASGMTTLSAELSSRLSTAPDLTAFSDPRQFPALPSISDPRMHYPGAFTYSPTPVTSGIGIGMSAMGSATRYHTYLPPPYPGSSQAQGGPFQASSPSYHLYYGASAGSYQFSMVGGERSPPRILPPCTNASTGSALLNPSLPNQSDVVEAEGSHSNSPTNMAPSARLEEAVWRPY
Sequence of Runt-related transcription factor 1 (Homo sapiens) + Core-binding factor subunit beta (Homo sapiens) (Q13951 whole entry, looked up): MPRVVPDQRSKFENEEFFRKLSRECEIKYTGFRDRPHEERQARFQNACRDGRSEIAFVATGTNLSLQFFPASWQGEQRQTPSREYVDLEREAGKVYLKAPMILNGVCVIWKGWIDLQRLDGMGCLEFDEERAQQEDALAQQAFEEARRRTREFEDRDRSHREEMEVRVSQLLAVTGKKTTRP
Description: NIH Chemical Genomics Center [NCGC]
NIH Molecular Libraries Probe Production centers Network [MLPCN]
Assay Submitter (PI): Paul Liu
Core Binding Factor (CBF) abnormalities are associated with 20-25% of all acute myeloid leukemias (AML), of which 5-10% are further sub classified as acute myelomonocytic leukemia with eosinophilia, also known as M4Eo in the FAB classification scheme. This subtype of leukemia is usually associated with chromosome 16 inversion (p13:q22). Chromosome 16 inversion results in formation of the fusion oncogene CBFB-MYH11, which encodes the fusion protein CBF-beta-SMMHC.
It has been hypothesized that the interference of CBF-beta and RUNX1 binding could have therapeutic implications for patients with CBF mediated leukemias. We developed a CBF-beta and RUNX1 binding assay in AlphaScreenTM format and optimized it for high throughput screening to search for inhibitors. The goal of this project is to screen MLPCN's compound collection (MLSMR) for identifying the inhibitors of the interaction between CBF-beta and RUNX1 proteins as research probes. If these probes work well in the animal models, the ultimate goal of this project is to development a new drug treatment for this disease.
This assay can not be used to assess how apparent inhibitors interfere with protein binding, and whether inhibitors specifically bind to either protein. Disruption of this protein-protein interaction, through any mechanism, is the intended target activity.
The present data set was run to confirm the activity of hits from the primary screen.
NCGC Assay Protocol Summary:
Step, Parameter, Description
(1) Reagent, 3 uL CBFb-His/RUNX1-biotin mix incubated together for 20 minutes at room temperature (30 nM each)
(2) Compound or control, 23 nL compound stock solution
(3) Incubation, 15 minutes at Room temperature
(4) Reagent, 1 uL 50 ng each of beads (Nickel beads and streptavidin beads)
(5) Incubation, 90 minutes at Room temperature
(6) Detection, Excitation=365 nm Emission=440 nm, Envision reader in AlphaScreenTM mode
Keywords: MLSMR, MLPCN, NIH Roadmap, qHTS, NCGC, Core binding factor, CBF, CBF-beta, Acute myeloid leukemia
% is scaled to controls: 0 for no effect and ±100 for the full control effect; potency is read from the fitted curve at half-maximal effect.
Also: nearly all actives have a fitted effect of over 60% in size.

Compound	activity, negative = inhibition	Potency
Cc1cc(O)c(C=O)c2c1C(=O)Oc1c(COC(=O)/C=C/C(=O)O)c(O)c(C(=O)O)c(C)c1O2		11.2 µM (active)
COc1ccccc1CC(=O)Nc1cccc(C(=O)Nc2nccs2)c1	-6.81% (inactive)	
Nc1ccc(N)c(C(=O)O)c1		0.794 µM (active)
CCOc1ccc(N2C(=O)CC(NNc3nc4ccccc4s3)C2=O)cc1 (stereo not drawn)	5.71% (inactive)	
O=C(O)c1cccnc1C(=O)O		14.1 µM (active)
CCOC(=O)C1CCCN(C(=O)Nc2c(-c3ccccc3)noc2C)C1 (stereo not drawn)	0.758% (inactive)	
Cc1ccc(-c2nn[nH]n2)cc1Cl	0.848% (inactive)	
Cc1cccnc1NC(=O)c1csnn1	-0.56% (inactive)	
CN(C)c1ccc(N2C(=O)CC(c3ccccc3)CC2=O)cc1	-1.11% (inactive)	
C/C(O)=C(\C#N)P(=O)(c1ccccc1)c1ccccc1	10.4% (inactive)	
Cn1c(=O)c2c(Nc3ccc(F)cc3)cc(=O)n(-c3ccccc3)c2n(C)c1=O	-4.15% (inactive)	
CCOc1ccc(Nc2nc(N)nc(CSC(=S)N3CCOCC3)n2)cc1	-12.1% (inactive)	
Cc1ccccc1-c1noc(-c2ccccc2C(=O)NCC2CCCO2)n1 (stereo not drawn)	-6.51% (inactive)	
CCOc1ccc(NC(=O)CSc2ccc(-c3ccccn3)nn2)cc1		5.01 µM (active)
COC(=O)c1cc(NS(=O)(=O)c2ccc(F)cc2)ccc1N1CCOCC1	0.969% (inactive)	
Cc1cccc(-c2n[nH]c(=S)n2/N=C/c2ccco2)c1	-6.05% (inactive)	
Cc1oc(S(=O)(=O)N2CCCCC2)cc1NC(=O)Nc1ccc(F)cc1	-4.08% (inactive)	
CC(C)(C)OC(=O)N1CCC[C@H]1c1nnc(SCc2ccccc2)o1	-4.21% (inactive)	
Cc1ccc2nc(-c3ccc(N)cc3)sc2c1	0.903% (inactive)	
COCc1cc(O)c(O)c(O)c1-c1c(COC)cc(O)c(O)c1O		0.631 µM (active)
COc1cc(/C=N/NC(=O)c2cncc(Br)c2)cc([N+](=O)[O-])c1O		2.82 µM (active)
COC(=O)[C@H](CC(C)C)NC(=O)N1CCCCC1C (stereo partly drawn)	-2.71% (inactive)	
COc1cccc(C2/C(=C(/O)c3ccccc3)C(=O)C(=O)N2Cc2ccco2)c1 (stereo not drawn)	-6.74% (inactive)	

Compound	activity, negative = inhibition	Potency
CCCOc1ccc(-c2nc(-c3ccc([N+](=O)[O-])cc3)cs2)cc1	-3.28% (inactive)	
CC/C(=C(\c1ccccc1)c1ccc(OCCN(C)C)cc1)c1ccccc1		24.4 µM (active)
CC(=O)c1cc(C#N)c(SCc2ccccn2)nc1C	-7.25% (inactive)	
Cc1onc(-c2c(Cl)cccc2Cl)c1C(=O)Nc1nc(C(C)(C)C)cs1	-1.93% (inactive)	
CC(=O)Oc1cc2cccc(OC(C)=O)c(=O)c2c(OC(C)=O)c1OC(C)=O		1.12 µM (active)
COc1cc(C2C(C#N)=C(N)OC3=C2C(=O)CC(C)(C)C3)ccc1OCCN1CCOCC1 (stereo not drawn)	-3.79% (inactive)	
NNC(=O)c1ccc(Cn2cccn2)o1	-3.9% (inactive)	
c1cnc2ccc3ncccc3c2c1	-19.2% (inactive)	
O=C(c1ccccc1)c1ccc2c(c1)OCCCO2	6.09% (inactive)	
Cc1ccnn1CC(=O)N/N=C/c1cn[nH]c1-c1ccc(F)cc1	-5.89% (inactive)	
CN(CC(O)CN1CCOCC1)S(=O)(=O)O (stereo not drawn)	3.07% (inactive)	
c1ccc(-c2ccc(-c3ccccn3)s2)nc1	3.74% (inactive)	
COC(=O)c1ccc(OC)c(OC)c1Cl	-1.98% (inactive)	
CCOC(=O)CSc1nnc(Cn2nnc3ccccc32)n1-c1ccc(F)cc1	-4.39% (inactive)	
COC(=O)c1ccc(Cn2cc([N+](=O)[O-])cn2)cc1	-7.08% (inactive)	
CN=c1scc(-c2ccccc2F)n1/N=C/c1ccc(O)c(O)c1O		6.87 µM (active)
Cc1ccc(C)c(C(=O)CCC(=O)O)c1	-2.23% (inactive)	
CCN(CC)CCN1C(=O)C(=O)/C(=C(/O)c2ccc3c(c2)CC(C)O3)C1c1ccc(OC)cc1 (stereo not drawn)	-3.3% (inactive)	
Cc1cccc(C)c1NC(=S)N(CCN(C)C)C(C)c1ccccn1 (stereo not drawn)		4.86 µM (active)
O=C(OCC1OC(OC(=O)c2cc(O)c(O)c(OC(=O)c3cc(O)c(O)c(O)c3)c2)[C@@H](OC(=O)c2cc(O)c(O)c(OC(=O)c3cc(O)c(O)c(O)c3)c2)C(OC(=O)c2cc(O)c(O)c(OC(=O)c3cc(O)c(O)c(O)c3)c2)C1OC(=O)c1cc(O)c(O)c(OC(=O)c2cc(O)c(O)c(O)c2)c1)c1cc(O)c(O)c(OC(=O)c2cc(O)c(O)c(O)c2)c1 (stereo partly drawn)		0.398 µM (active)
COc1ccc(C2=NOC(CNC(=O)c3ccccc3Br)C2)c(OC)c1 (stereo not drawn)	-1.57% (inactive)	
COc1cc(O)c2c(c1)oc(=O)c1c3cc(O)c(O)cc3oc21		3.16 µM (active)
O=C(N/N=C/c1ccc(Br)s1)c1ccco1	6.4% (inactive)	

Compound	activity, negative = inhibition	Potency
Nc1nc(-c2ccccc2)c(N=Nc2ccccc2Cl)s1		4.34 µM (active)
CC(C)(C)OC(=O)N[C@@H](Cc1ccccc1)c1nnc(SCC(N)=O)o1	-5.88% (inactive)	
COc1ccc(Oc2ccc(-c3ccn[nH]3)cc2)cc1	-8.28% (inactive)	
CCCCC1C2C(=O)N(c3ccc(C)cc3)C(=O)C2ON1c1ccccc1 (stereo not drawn)	-2.92% (inactive)	
COc1ccc(Nc2cc(=O)n(-c3ccccc3)c3c2c(=O)n(C)c(=O)n3C)cc1	7.59% (inactive)	
Cc1nn(-c2ccccc2)c(NC(=O)c2cccs2)c(-c2ccccc2Cl)c1=O	-2.94% (inactive)	
COc1ccccc1/C=C/C=N/n1c(-c2ccccn2)n[nH]c1=S		11.2 µM (active)
Cc1onc(-c2c(Cl)cccc2Cl)c1NC(=O)NC1CCSC1 (stereo not drawn)	-3.96% (inactive)	
CCCCCCC(=O)N(O)C1CC(=O)N(c2ccc(F)cc2)C1=O (stereo not drawn)	-2.04% (inactive)	
CN(C)C(=O)CSc1nnc(NC(=O)CCc2ccccc2)s1	5.1% (inactive)	
COC(=O)C(=Cc1ccccc1[N+](=O)[O-])C(=O)OC	-2.17% (inactive)	
Cc1c(Cl)cccc1NC(=S)N(CCN(C)C)C(C)c1ccccn1 (stereo not drawn)		4.34 µM (active)
COC(=O)/C=C(\C)N=Nc1c(O)[nH]c2ccccc12	-4.81% (inactive)	
Nc1ccc(C(=O)C(=O)c2ccc(N)cc2)cc1	4.27% (inactive)	
CCCCNC(=O)Nc1ncn[nH]1	-4.28% (inactive)	
O=C(/C=C/c1ccccc1)c1c[nH]c2ccccc12	-1.47% (inactive)	
CCOC(=O)Cc1csc(NC(=O)Nc2cccc(OC)c2)n1	6.65% (inactive)	
COC(=O)CNC(=O)CSc1ccccn1	6.43% (inactive)	
Cc1ccc(C[n+]2cc(-c3ccc(Cl)cc3)n3c2CCC3)cc1	-2.88% (inactive)	
Cn1nc(-c2ccccc2)cc1NC(=O)CCCC(=O)O	-2.32% (inactive)	
COc1cccc(/C=N/NC(=O)C(C)Cn2cnc3ccccc32)c1 (stereo not drawn)	-0.552% (inactive)	
CN(C)c1nc(-c2ccccn2)nnc1-c1ccccc1		1.41 µM (active)
NC(=O)c1cccnc1Oc1ccc(Cl)cc1	-13% (inactive)	

Compound	activity, negative = inhibition	Potency
COc1cccc(NC(=O)C(=O)NCCc2ccc(F)cc2)c1	5.31% (inactive)	
CCOC(=O)C1=C(C)NC(C)=C(C(=O)OCC)C1	0.11% (inactive)	
Cc1cccc(CC(=O)c2c[nH]c3ccccc23)c1	-8.61% (inactive)	
Oc1ccc(NC(=S)Nc2ccccc2)cc1	-3.44% (inactive)	
COc1ccccc1C1CCN(C(=O)c2cccs2)CC1	1.84% (inactive)	
O=C(O)c1cc2ccccc2cc1Nc1ccccc1	-13.1% (inactive)	
COc1ccccc1NC(=O)Nc1sccc1-c1nc2ccccc2s1	-17.1% (inactive)	
O=C(/C=C/c1ccccc1)Nc1cccnc1Oc1ccccc1F	-4.55% (inactive)	
Cc1ccc(C)c(N2CCN(c3ccncc3N)CC2)c1	-11.1% (inactive)	
COc1cccc(C2Oc3ccccc3C3CC(c4cccs4)=NN32)c1 (stereo not drawn)	4.22% (inactive)	
COc1ccc(NS(=O)(=O)c2ccc3c(c2)CCO3)cc1	-11.6% (inactive)	
CC1(C)CC(=O)C2=C(C1)OC(N)=C(C#N)[C@@H]2c1ccccc1[N+](=O)[O-]	-5.53% (inactive)	
CCOc1ccc(/C=C2\CCc3ccccc3C2=O)cc1	-3.3% (inactive)	
C/C(=N\O)c1c(O)cc(-c2ccccc2)n(-c2ccccc2)c1=O	-1.85% (inactive)	
COc1ccc(/C=N/OC(=O)c2ccc(Cl)cc2)c(Cl)c1OC	-5.17% (inactive)	
Cc1ccc(/C=N/n2c(-c3ccncc3)n[nH]c2=S)s1	7.78% (inactive)	
COc1ccccc1NC(=S)NC1CCCCCCCCCCC1	-2.75% (inactive)	
Clc1ccc(-c2ccccc2)nn1	-1.75% (inactive)	
Cc1c2c(c(O)c3c(O)cccc13)C(=O)O[C@H]2C1C(N(C)C)C(O)=C(C(N)=O)C(=O)[C@H]1O (stereo partly drawn)		0.631 µM (active)
CCOC(=O)c1cnc2c(C(=O)OCC)cnn2c1N	-0.993% (inactive)	
CCO/C=C1\SC(=S)N(c2ccc(Cl)cc2)C1=O	-14.9% (inactive)	
O=C(N/N=C/c1ccco1)c1cc(C2CC2)[nH]n1	-3.94% (inactive)	
Cc1cc([N+](=O)[O-])nn1CC(=O)N/N=C/c1ccccc1F	-9.4% (inactive)	

Compound	activity, negative = inhibition	Potency
CC(C)(C)c1ccc(NC(=S)NCc2cccnc2)cc1	-3.62% (inactive)	
COc1ccc(/C=N/NC(=O)Cn2ccnc2C)cc1OC	-9.74% (inactive)	
O=C(O)C1=CC(=C(c2ccc(O)c(C(=O)O)c2)c2ccc(O)c(C(=O)O)c2)C=CC1=O		1.78 µM (active)
Cc1ccc(C2N=C(N)Nc3nc(=O)c4ccccc4n32)cc1 (stereo not drawn)	3.03% (inactive)	
O=C(N/N=C/c1ccc2c(c1)OCCO2)c1ccncc1	-1.01% (inactive)	
C/C(=N\Nc1ccc(C#N)cc1[N+](=O)[O-])c1ccc(O)cc1	-17.7% (inactive)	
CC(=O)c1cnn(-c2ccc(Cl)c(Cl)c2Cl)c1C	-3.5% (inactive)	
CCOC(=O)/C(C#N)=C/c1ccc(OC(=O)c2ccccn2)cc1		3.86 µM (active)
O=C(O)c1nccnc1C(=O)Nc1ccc(S(=O)(=O)N2CCOCC2)cc1	-6.89% (inactive)	
O=c1[nH]nc(N/N=C/c2ccc(Cl)cc2Cl)c(=O)[nH]1	-5.54% (inactive)	
CN1CCN(C(=O)Nc2cccc(-c3ccccc3)c2)CC1	1.01% (inactive)	
N[C@H](Cc1ccc(O)c(O)c1)C(=O)O		8.91 µM (active)
Cc1cc(=O)cc2oc3cc(N)c(-c4c(C)cc(O)cc4O)c(C)c3nc1-2		8.88 µM (active)
CC(C)(C)N1CCC1C(N)=O (stereo not drawn)	12.6% (inactive)	
CC1=NN(c2ccccc2)C(=O)/C1=C/C=C/c1ccc(N(C)C)cc1		1.12 µM (active)
CN(C)NC(=S)NC1CCS(=O)(=O)C1 (stereo not drawn)	1.34% (inactive)	
O=C(COc1ccc([N+](=O)[O-])cc1Cl)N1CCOCC1	2.71% (inactive)	
CC(=O)Oc1cc(-c2coc3cc(OC(C)=O)c(OC(C)=O)c(OC(C)=O)c3c2=O)cc(OC(C)=O)c1OC(C)=O		1 µM (active)
COCc1cc(=O)[nH]c2c1c(-c1ccccc1)nn2C	0.43% (inactive)	
COc1ccc(CCNC(=S)NCCc2ccc(OC)c(OC)c2)cc1OC	-3.02% (inactive)	
Nc1nc(CCl)nc(Nc2ccc3ccccc3c2)n1	3.21% (inactive)	
